# According to PubChem BioAssay:
# Several values for one entry are separate records, joined by “and”; a condition that tells them apart may be missing. Identical values can stand only once. Inconclusive results are not listed. For some of these results: Measured potencies and affinities stand elsewhere. Where a structure was tested more than once in an assay, its records may differ in their call. Activity calls are given as the source filed them.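 Rule for the calls, unless noted: active = compounds whose cell count with miR-34 switched on is under 0.7 times the count with it off; inactive = the rest.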
# What was measured:
# [1] = tested on: Hepatitis C virus NS3 helicase; assay: blockers of NS3h binding to ssDNA – biochemical, fluorescence polarization, LOPAC1280 library, primary screen (AID 687035; in the data active = inhibition above about 37%); details: Purified HCV NS3 helicase, Cy5-dT15 ssDNA binding fluorescence polarization; stronger effect = higher value; concentration not given here
# [2] = compounds altering Cy5-DNA-NS3h complex signal – biochemical, LOPAC1280, artefact control for HCV NS3 helicase inhibitor project (AID 687037; call rule not given here); details: Cy5-DNA-NS3h complex fluorescence interference counterscreen
# [3] = viability loss with induced miR-34 in A549 – imaging, A549 dox-inducible miR-34, nuclei and caspase counts, primary screen (AID 1347080); details: A549 miR-34 inducible, Hoechst nuclei count, 48 h
# [4] = blockers of cellular phospholipid synthesis – cell-based, LOPAC library, screen 4, primary screen (AID 1347384; call rule not given here); details: animal cells, phospholipid biosynthesis inhibition screen; at 10 µM
# [5] = galactose survival enhancers in mitochondrial complex I cybrids – cell-based, galactose medium, ATP luminescence, primary screen (AID 1645843;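 active = z-score of at least 1.8 in each of two replicates, scored against plate mean and spread of sample wells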;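 note: positive z means more ATP and so rescue of galactose-driven cybrid death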); details: complex I mutant cybrid cells, 72 h, stronger effect = higher value
# [6] = compounds altering circadian rhythm period length – cell-based, LOPAC library, luminescence reporter (AID 2774; call rule not given here;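 note: values are relative to mean of DMSO wells on each plate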); details: circadian reporter cells, at 7 µM, actives lie on both sides
# [7] = molecular target: ATP-dependent translocase ABCB1 (Homo sapiens) (UniProt P08183); assay: P-glycoprotein substrate transport blockade – cell-based (AID 377; in the data active = fluorescence slope change above about 50%); details: MDR1-expressing cells, fluorescent substrate accumulation slope; stronger effect = higher value; concentration not given here
# [8] = compounds altering viability of human ES cells (AID 493140; call rule not given here;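 note: cells exposed to compounds for four days before counting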); details: human embryonic stem cell survival screen; stronger effect = higher value
# [9] = P. berghei load reduction in hepatocytes – cell-based, HepG2, luciferase luminescence, HepG2 viability, primary screen (AID 624349; in the data active = parasite load remaining mostly below about 12%, no sharp cut-off; inactive = mostly above about 10%;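 note: 100% = mean of DMSO negative control wells on the same plate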); details: P. berghei liver stage in HepG2, luciferase luminescence, concentration not given here; parasite load remaining: stronger effect = lower value; viability: measured here: HepG2 viability without parasites
# [10] = MELAS cybrid and Rieske KO viability enhancers – cell-based, MELAS cybrids, Rieske KO mouse fibroblasts, CellTiter-Glo, primary screen (AID 1508586;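 active = mean z-score across replicates of 1.96 or higher in either the MELAS or the Rieske mutant cell line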;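 note: z relative to plate mean and SD of compound and empty wells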); details: low glucose
# [11] = molecular target: Mitogen-activated protein kinase 7 (Homo sapiens) (UniProt Q13164); assay: Gal4-ERK5 driven luciferase induction – cell-based, HTS, primary screen (AID 1508626;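 active = luciferase signal above three times the same-plate solvent-only control wells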;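 note: luciferase driven by Gal4-ERK5 fusion binding five Gal4 sites before minimal TATA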); details: HeLa Gal4-ERK5 transactivation, 18 h, at 5 µM, stronger effect = higher value
# [12] = molecular target: NAD(+) hydrolase SARM1 (Homo sapiens) (UniProt Q6SZW1); assay: blocking NAD cleavage by SARM1 SAM-TIR – cell lysate, NAD-Glo luminescence (AID 1508614;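 active = compound whose remaining NAD level is above about 45 nM, limit read from the data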;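 note: higher remaining NAD means stronger inhibition of SARM1 NADase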); details: SAM-TIR HEK293T lysate NADase, at 1 µM, stronger effect = higher value
# [13] = blockers of polyQ-driven CASP3 activation – cell-based (AID 1583); details: polyglutamine-induced caspase-3 activation, cell assay; stronger effect = higher value;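 tested at 10 µM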
# [14] = yeast 75Q aggregation reduction – 75Q-TubU reporter (AID 1593); details: Yeast 75Q polyglutamine aggregation reporter
# [15] = restoration of touch response, mutant HTT neurons – whole organism, C. elegans mechanosensory neurons, N-terminal huntingtin (AID 1599); details: C. elegans polyQ-huntingtin mechanosensory neurons, stronger effect = higher value
# [16] = blockers of cytochrome c efflux from mitochondria – biochemical, purified mitochondria (AID 1603); details: stronger effect = lower value;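 note: mouse liver mitochondria challenged with calcium chloride; signal normalized to the plate average as 100%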
# [17] = polyglutamine aggregate formation blockers (AID 1604); details: polyglutamine-induced protein aggregation inhibition assay; stronger effect = higher value; tested at 2.5 µM
# [18] = glutamate transport activators, MN-1 cells, MN-1 cell line (AID 1612); details: MN-1 motor neuron cells, stronger effect = higher value;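 note: tested at 1 µM final; 0% = mean of DMSO vehicle wells on each plate; positive means more glutamate uptake than control and negative means less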
# [19] = GFP-Q80 aggregate reduction, neuronal-like cells, cell-based, NGF-treated PC12, GFPQ80 (AID 1614); details: PC12 NGF-treated GFP-polyQ80 inclusion reduction;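 note: lower means fewer inclusions and 0 means no inclusions at all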
# [20] = 75Q-TubH aggregate inhibition, S. cerevisiae, yeast (AID 1616); details: S. cerevisiae 75Q-TubH polyglutamine aggregation suppression; stronger effect = higher value
# [21] = stronger effect = lower value, cell number ratio, induced over uninduced
# [22] = measured here: relative caspase fold change +Dox/-Dox
# [23] = measured here: total cells with miR-34 induction, stronger effect = lower value
# [24] = measured here: total cells without miR-34 induction
# [25] = MELAS cybrid survival, CellTiter-Glo 48 h, stronger effect = higher value
# [26] = Rieske KO mouse fibroblast survival, CellTiter-Glo 72 h
# Chain of Mitogen-activated protein kinase 7 (Homo sapiens) (Q13164 whole entry, looked up, the tested form may be a part): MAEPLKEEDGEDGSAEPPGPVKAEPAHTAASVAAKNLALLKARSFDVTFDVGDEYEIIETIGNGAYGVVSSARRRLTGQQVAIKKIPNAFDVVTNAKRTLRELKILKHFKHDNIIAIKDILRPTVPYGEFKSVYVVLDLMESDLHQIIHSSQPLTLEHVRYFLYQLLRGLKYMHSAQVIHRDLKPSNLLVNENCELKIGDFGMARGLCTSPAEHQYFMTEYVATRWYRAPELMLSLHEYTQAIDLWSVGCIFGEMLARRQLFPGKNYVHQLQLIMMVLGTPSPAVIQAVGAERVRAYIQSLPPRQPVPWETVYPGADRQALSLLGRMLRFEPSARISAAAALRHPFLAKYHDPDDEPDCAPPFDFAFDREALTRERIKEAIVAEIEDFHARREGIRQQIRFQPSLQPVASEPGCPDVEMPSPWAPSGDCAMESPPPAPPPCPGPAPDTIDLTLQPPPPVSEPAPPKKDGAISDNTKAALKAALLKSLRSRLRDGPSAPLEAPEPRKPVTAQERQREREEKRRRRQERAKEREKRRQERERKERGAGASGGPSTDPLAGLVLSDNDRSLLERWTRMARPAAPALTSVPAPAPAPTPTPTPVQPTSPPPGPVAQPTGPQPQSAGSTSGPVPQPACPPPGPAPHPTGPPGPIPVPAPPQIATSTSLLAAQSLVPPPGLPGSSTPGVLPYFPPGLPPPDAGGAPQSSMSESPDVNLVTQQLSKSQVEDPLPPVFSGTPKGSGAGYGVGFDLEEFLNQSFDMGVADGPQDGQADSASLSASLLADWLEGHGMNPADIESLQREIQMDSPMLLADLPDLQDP
# Chain of NAD(+) hydrolase SARM1 (Homo sapiens) (Q6SZW1 whole entry, looked up): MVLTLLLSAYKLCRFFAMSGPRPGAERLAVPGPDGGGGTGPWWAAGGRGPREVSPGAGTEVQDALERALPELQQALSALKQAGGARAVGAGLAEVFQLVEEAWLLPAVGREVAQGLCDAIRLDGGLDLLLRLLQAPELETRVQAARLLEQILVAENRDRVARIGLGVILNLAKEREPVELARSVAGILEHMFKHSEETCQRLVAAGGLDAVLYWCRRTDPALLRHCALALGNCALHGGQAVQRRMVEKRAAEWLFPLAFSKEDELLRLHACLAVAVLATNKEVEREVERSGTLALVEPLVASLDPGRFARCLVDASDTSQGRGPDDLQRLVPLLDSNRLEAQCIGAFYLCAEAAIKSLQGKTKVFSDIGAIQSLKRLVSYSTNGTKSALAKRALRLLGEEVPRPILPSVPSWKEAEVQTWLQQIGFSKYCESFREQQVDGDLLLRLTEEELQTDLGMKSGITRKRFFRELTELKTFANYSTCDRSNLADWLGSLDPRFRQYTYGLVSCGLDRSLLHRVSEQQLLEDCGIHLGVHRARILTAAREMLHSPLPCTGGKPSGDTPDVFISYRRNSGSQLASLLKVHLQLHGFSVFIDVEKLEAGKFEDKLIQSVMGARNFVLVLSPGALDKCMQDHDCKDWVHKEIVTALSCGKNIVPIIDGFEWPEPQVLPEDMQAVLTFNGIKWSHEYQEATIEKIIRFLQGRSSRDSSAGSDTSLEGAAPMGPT
# Chain of ATP-dependent translocase ABCB1 (Homo sapiens) (P08183 whole entry, looked up): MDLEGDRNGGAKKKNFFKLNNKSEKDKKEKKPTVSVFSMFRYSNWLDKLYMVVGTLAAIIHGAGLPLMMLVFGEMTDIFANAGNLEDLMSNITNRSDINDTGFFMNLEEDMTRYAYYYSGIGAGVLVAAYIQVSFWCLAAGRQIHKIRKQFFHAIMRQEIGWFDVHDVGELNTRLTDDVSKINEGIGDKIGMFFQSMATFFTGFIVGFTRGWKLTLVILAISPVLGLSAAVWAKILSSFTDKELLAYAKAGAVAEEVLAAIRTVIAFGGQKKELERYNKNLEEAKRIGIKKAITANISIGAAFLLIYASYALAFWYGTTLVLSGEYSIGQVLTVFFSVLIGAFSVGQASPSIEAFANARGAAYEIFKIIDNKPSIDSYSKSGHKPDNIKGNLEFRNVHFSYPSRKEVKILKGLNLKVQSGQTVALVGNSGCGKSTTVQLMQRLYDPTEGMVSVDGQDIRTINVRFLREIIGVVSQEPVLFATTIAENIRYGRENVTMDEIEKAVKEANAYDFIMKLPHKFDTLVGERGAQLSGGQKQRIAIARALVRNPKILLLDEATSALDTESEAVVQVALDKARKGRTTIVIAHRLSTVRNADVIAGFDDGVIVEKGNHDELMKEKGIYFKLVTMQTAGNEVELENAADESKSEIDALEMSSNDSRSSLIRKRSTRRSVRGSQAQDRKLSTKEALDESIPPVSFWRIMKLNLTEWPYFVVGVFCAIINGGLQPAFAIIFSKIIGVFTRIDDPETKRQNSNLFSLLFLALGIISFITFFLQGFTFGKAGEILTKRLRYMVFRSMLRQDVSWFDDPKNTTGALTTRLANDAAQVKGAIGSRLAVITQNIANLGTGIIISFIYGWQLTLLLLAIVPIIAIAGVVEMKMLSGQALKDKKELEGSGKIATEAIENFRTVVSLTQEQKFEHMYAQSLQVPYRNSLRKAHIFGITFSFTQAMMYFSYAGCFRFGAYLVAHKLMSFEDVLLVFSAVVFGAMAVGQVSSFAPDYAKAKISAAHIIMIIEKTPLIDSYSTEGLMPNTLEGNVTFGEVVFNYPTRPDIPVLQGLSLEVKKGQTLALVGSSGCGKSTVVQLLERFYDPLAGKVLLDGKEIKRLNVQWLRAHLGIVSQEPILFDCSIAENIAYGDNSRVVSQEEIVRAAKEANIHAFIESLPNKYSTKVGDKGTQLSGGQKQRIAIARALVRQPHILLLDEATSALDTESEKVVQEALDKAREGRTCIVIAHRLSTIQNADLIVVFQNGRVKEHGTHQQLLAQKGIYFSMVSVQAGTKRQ
structure (smiles),measurement,setting,value
N#C/C(=C\c1ccc(-c2cc(Cl)ccc2Cl)o1)C(=O)Nc1cccc2ncccc12,inhibition,[1],-12% (inactive)
same,fluorescence ratio (interference),[2],0.8 (active)
same,fold change,[3]; [21],1.06 (inactive) and 0.955 (inactive)
same,fold change,[3]; [22],0.614 and 1.48
same,cell count,[3]; [23],1870 and 5590
same,cell count,[3]; [24],1750 and 5850
same,outcome,[4],inactive
same,z-score,[5],0.46 (inactive)
O=c1onc2n1-c1cc(Br)ccc1OC2,period change,[6],0.015 h (inactive)
same,inhibition,[1],-4% (inactive)
same,fluorescence ratio (interference),[2],1 (inactive)
same,fold change,[3]; [21],1.09 (inactive) and 0.947 (inactive)
same,fold change,[3]; [22],1.04 and 0.916
same,cell count,[3]; [23],11200 and 5950
same,cell count,[3]; [24],10300 and 6280
same,outcome,[4],inactive
same,z-score,[5],0.095 (inactive)
CCN(CC)CCOc1ccc(/C(=C(/Cl)c2ccccc2)c2ccccc2)cc1,fluorescence slope change,[7],69.8% (active)
same,survival,[8],1.25 (inactive)
same,parasite load remaining,[9],5.86% (inactive) and 13.7% (inactive) and 1.37% (inactive)
same,viability,[9],83.4% and 76% and 71%
same,fold change,[3]; [21],0.802 (inactive) and 0.892 (inactive)
same,fold change,[3]; [22],1.39 and 1.34
same,cell count,[3]; [23],7010 and 7690
same,cell count,[3]; [24],8740 and 8620
same,z-score,[10]; [25],-1.93 (inactive) and -1.91 (inactive)
same,z-score,[10]; [26],-0.316 and -1.39
same,z-score,[5],-2.19 (inactive)
N[C@@H](Cn1ccc(=O)c(O)c1)C(=O)O,parasite load remaining,[9],61.9% (inactive)
same,viability,[9],117%
same,inhibition,[1],-3% (inactive)
same,fluorescence ratio (interference),[2],1 (inactive)
same,fold change,[3]; [21],1.03 (inactive) and 0.872 (inactive)
same,fold change,[3]; [22],1.54 and 1.46
same,cell count,[3]; [23],10200 and 9120
same,cell count,[3]; [24],9910 and 10400
same,outcome,[4],inactive
same,luciferase signal,[11],68 AU (inactive)
same,z-score,[5],0.455 (inactive)
NC(=O)c1cc[n+](CC2=C(C(=O)O)N3C(=O)[C@@H](NC(=O)[C@@H](c4ccccc4)S(=O)(=O)[O-])[C@H]3SC2)cc1,period change,[6],-0.015 h (inactive)
same,survival,[8],7.17 (inactive)
same,parasite load remaining,[9],79.7% (inactive)
same,viability,[9],103%
same,inhibition,[1],4% (inactive)
same,fluorescence ratio (interference),[2],1 (inactive)
same,fold change,[3]; [21],1.02 (inactive) and 0.887 (inactive)
same,fold change,[3]; [22],2.31 and 1.36
same,cell count,[3]; [23],10400 and 9300
same,cell count,[3]; [24],10200 and 10500
same,z-score,[10]; [25],0.659 (inactive)
same,z-score,[10]; [26],-0.267
same,remaining NAD,[12],10 nM (inactive)
same,luciferase signal,[11],36 AU (inactive)
same,z-score,[5],-0.05 (inactive)
CC1c2cccc(O)c2C(O)=C2C(=O)[C@]3(O)C(O)=C(C(N)=O)C(=O)C(N(C)C)[C@@H]3C(O)[C@@H]21 (stereo partly specified),fold change,[3]; [21],0.722 (inactive) and 0.743 (inactive) and 0.957 (inactive)
same,fold change,[3]; [22],1.04 and 0.719 and 0.385
same,cell count,[3]; [23],5360 and 5020 and 8780
same,cell count,[3]; [24],7420 and 6760 and 9180
same,z-score,[10]; [25],4.12 (active) and 3.16 (active) and -0.469 (inactive)
same,z-score,[10]; [26],5.71 and 4.93 and -0.551
CCC1(c2ccccc2)NC(=O)N(C)C1=O (stereo unspecified),inhibition,[13],6.58%
same,score,[14],1.42
same,rescue above control,[15],11.8
same,cytochrome c release ratio,[16],0.46
same,inhibition of aggregation,[17],79.3%
same,glutamate uptake change,[18],-9.05%
same,inclusion score,[19],2
same,aggregation suppression score,[20],1.34
same,survival,[8],9.5 (inactive)
same,parasite load remaining,[9],75.3% (inactive) and 65.4% (inactive)
same,viability,[9],74.4% and 110%
same,fold change,[3]; [21],0.978 (inactive) and 0.889 (inactive)
same,fold change,[3]; [22],0.677 and 1.53
same,cell count,[3]; [23],9090 and 9500
same,cell count,[3]; [24],9300 and 10700
same,z-score,[10]; [25],0.04 (inactive) and 0.144 (inactive)
same,z-score,[10]; [26],0.0806 and -0.391
same,z-score,[5],0.64 (inactive)
CN(CC=CC#CC(C)(C)C)Cc1cccc2ccccc12,fold change,[3]; [21],0.964 (inactive) and 0.918 (inactive) and 0.968 (inactive)
same,fold change,[3]; [22],2.12 and 1.02 and 0.751
same,cell count,[3]; [23],9310 and 7680 and 9620
same,cell count,[3]; [24],9660 and 8370 and 9940
same,z-score,[10]; [25],-0.142 (inactive) and -0.315 (inactive)
same,z-score,[10]; [26],-0.993 and 0.763
same,z-score,[5],-1.88 (inactive)
O=[N+]([O-])c1ccc2c(c1)S(=O)(=O)C=C2,inhibition,[1],-2% (inactive)
same,fluorescence ratio (interference),[2],1 (inactive)
same,fold change,[3]; [21],0.698 (active) and 1.19 (inactive)
same,fold change,[3]; [22],0.963 and 0.522
same,cell count,[3]; [23],598 and 1740
same,cell count,[3]; [24],856 and 1460
same,outcome,[4],inactive
same,z-score,[10]; [25],3.07 (active)
same,z-score,[10]; [26],-0.336
same,z-score,[5],-1.38 (inactive)
CCC(CO)Nc1nc(NCc2ccccc2)c2ncn(C(C)C)c2n1 (stereo unspecified),period change,[6],1.22 h (active)
same,inhibition,[1],0% (inactive)
same,fluorescence ratio (interference),[2],1 (inactive)
same,fold change,[3]; [21],1.36 (inactive) and 0.915 (inactive)
same,fold change,[3]; [22],0.998 and 1.15
same,cell count,[3]; [23],1560 and 4690
same,cell count,[3]; [24],1150 and 5130
same,outcome,[4],inactive
same,z-score,[10]; [25],-0.381 (inactive)
same,z-score,[10]; [26],0.0764
same,z-score,[5],-0.51 (inactive)
